From the supplement of paper PMC10849652
Targets with a hit are over-represented here; the source holds about 7,900 in all. About 0.6% of all pairs of compound and target were hits. Values without a mark were called inactive.

Tests used:
Experiment in all cases: log2 fold change, soluble protein after heating vs DMSO (PISA); higher = thermal stabilisation; K562 cells, 10 uM, 30 min; active = over 0.2 and 3.5 SD of the protein, either way, in both replicates (recomputed)
[1] = compound: CS(=O)(=O)c1ccc(-c2cnc(N)c(C(=O)Nc3ccccc3)n2)cc1
Procedure, shortened: (§1)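 For each measurement, 10 μM compound was applied for 30 min to K562 cells at 2×10^6 cells/mL. Aliquots were heated for 3 min across 48°C-58°C, pooled, and extracted in PBS with 0.5% NP-40 at 4°C; the supernatant after 21,000xg for 90 min was soluble protein. This was quantified by TMTpro 16plex LC-MS/MS with channel sums equalised, and thermal stability was reported relative to control samples from duplicates, on a log2 fold-change scale.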

[2] = compound: C[C@@H]1COCCN1C2=NC(=NC(=C2)C3(CC3)S(=O)(=O)C)C4=C5C=CNC5=CC=C4
Procedure, shortened: as §1

[3] = compound: C[C@H](C1=CC=C(C=C1)C(=O)NC2=C3C=CNC3=NC=C2)N
Procedure, shortened: as §1

gandotinib = compound: Cc1cc(Nc2cc(CN3CCOCC3)c3nc(C)c(Cc4ccc(Cl)cc4F)n3n2)n[nH]1 [gandotinib]
Procedure, shortened: as §1

tozasertib = compound: Cc1cc(Nc2cc(N3CCN(C)CC3)nc(Sc3ccc(NC(=O)C4CC4)cc3)n2)n[nH]1 [tozasertib]
Procedure, shortened: as §1

doramapimod = compound: Cc1ccc(-n2nc(C(C)(C)C)cc2NC(=O)Nc2ccc(OCCN3CCOCC3)c3ccccc23)cc1 [doramapimod]
Procedure, shortened: as §1

ispinesib = compound: Cc1ccc(C(=O)N(CCCN)[C@@H](c2nc3cc(Cl)ccc3c(=O)n2Cc2ccccc2)C(C)C)cc1 [ispinesib]
Procedure, shortened: as §1

bafetinib = compound: Cc1ccc(NC(=O)c2ccc(CN3CC[C@H](N(C)C)C3)c(C(F)(F)F)c2)cc1Nc1nccc(-c2cncnc2)n1 [bafetinib]
Procedure, shortened: as §1

[4] = compound: Cc1cccc(CC(=O)N2CCc3c2ccc(-c2cn(C)c4ncnc(N)c24)c3F)n1
Procedure, shortened: as §1

nilotinib = compound: Cc1cn(-c2cc(NC(=O)c3ccc(C)c(Nc4nccc(-c5cccnc5)n4)c3)cc(C(F)(F)F)c2)cn1 [nilotinib]
Procedure, shortened: as §1

[5] = compound: Cc1nc(Nc2n[nH]c3c2CN(C(=O)N[C@H](CN(C)C)c2ccccc2)C3(C)C)c2sccc2n1
Procedure, shortened: as §1

[6] = compound: Cc1ncc(-c2ccnc(Nc3ccc(S(C)(=O)=O)cc3)n2)n1C(C)C
Procedure, shortened: as §1

[7] = compound: Cn1cc(-c2ccc3c(c2)CCN3C(=O)Cc2cccc(C(F)(F)F)c2)c2c(N)ncnc21
Procedure, shortened: as §1

[8] = compound: Cn1cc(-c2ccc3nnc(C(F)(F)c4ccc5ncccc5c4)n3n2)cn1
Procedure, shortened: as §1

tipifarnib = compound: Cn1cncc1[C@@](N)(c1ccc(Cl)cc1)c1ccc2c(c1)c(-c1cccc(Cl)c1)cc(=O)n2C [tipifarnib]
Procedure, shortened: as §1

mubritinib = compound: FC(F)(F)c1ccc(/C=C/c2nc(COc3ccc(CCCCn4ccnn4)cc3)co2)cc1 [mubritinib]
Procedure, shortened: as §1

crizotinib = compound: C[C@@H](Oc1cc(-c2cnn(C3CCNCC3)c2)cnc1N)c1c(Cl)ccc(F)c1Cl [crizotinib]
Procedure, shortened: as §1

duvelisib = compound: C[C@H](Nc1ncnc2nc[nH]c12)c1cc2cccc(Cl)c2c(=O)n1-c1ccccc1 [duvelisib]
Procedure, shortened: as §1

[9] = compound: Cc1cc(SCc2sc(-c3ccc(C(F)(F)F)cc3)nc2C)ccc1OCC(=O)O
Procedure, shortened: as §1

dasatinib = compound: Cc1nc(Nc2ncc(C(=O)Nc3c(C)cccc3Cl)s2)cc(N2CCN(CCO)CC2)n1 [dasatinib]
Procedure, shortened: as §1

MAP4K5 (UniProt Q9Y4K4)
log2 fold change [1]: 0.019 | log2 fold change [2]: 0.072 | log2 fold change [3]: 0.24 | log2 fold change (gandotinib): -0.067 | log2 fold change (tozasertib): -0.088 | log2 fold change (doramapimod): -0.064 | log2 fold change (ispinesib): -0.045 | log2 fold change (bafetinib): -0.064 | log2 fold change [4]: -0.001 | log2 fold change (nilotinib): 0.136 | log2 fold change [5]: -0.093 | log2 fold change [6]: -0.116 | log2 fold change [7]: -0.125 | log2 fold change [8]: 0.019 | log2 fold change (tipifarnib): -0.146 | log2 fold change (mubritinib): 0.022

MAGEA8 (UniProt P43361)
UniProt P43361, sequence (P43361 whole entry, looked up): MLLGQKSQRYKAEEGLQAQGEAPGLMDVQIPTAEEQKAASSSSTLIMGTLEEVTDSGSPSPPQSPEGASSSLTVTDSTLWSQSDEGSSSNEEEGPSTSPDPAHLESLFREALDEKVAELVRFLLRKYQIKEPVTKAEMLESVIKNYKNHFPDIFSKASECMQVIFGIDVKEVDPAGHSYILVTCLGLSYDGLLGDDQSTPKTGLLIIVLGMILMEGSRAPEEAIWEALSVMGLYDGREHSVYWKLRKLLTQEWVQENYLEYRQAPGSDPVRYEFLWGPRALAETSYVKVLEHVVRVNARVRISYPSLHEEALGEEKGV
log2 fold change (crizotinib): -0.003 | log2 fold change [3]: 0.134 | log2 fold change (duvelisib): -0.082 | log2 fold change (gandotinib): -0.472 (active) | log2 fold change (tozasertib): -0.007 | log2 fold change [9]: -0.002 | log2 fold change (doramapimod): 0.037 | log2 fold change (ispinesib): -0.034 | log2 fold change (bafetinib): 0.022 | log2 fold change [4]: -0.265 | log2 fold change (nilotinib): -0.372 (active) | log2 fold change [5]: -0.207 | log2 fold change (dasatinib): 0.019 | log2 fold change [6]: 0.016 | log2 fold change [7]: 0.008 | log2 fold change [8]: -0.003 | log2 fold change (tipifarnib): -0.01

MFSD1 isoform 6 (UniProt Q9H3U5)
log2 fold change [1]: 0.035 | log2 fold change [2]: 0.076 | log2 fold change [3]: -0.03 | log2 fold change (gandotinib): -0.077 | log2 fold change (tozasertib): 0.041 | log2 fold change (ispinesib): -0.367 (active) | log2 fold change (bafetinib): -0.123 | log2 fold change [4]: 0.066 | log2 fold change (nilotinib): -0.017 | log2 fold change [5]: 0.046 | log2 fold change [6]: -0.016 | log2 fold change [7]: -0.034 | log2 fold change [8]: 0.033 | log2 fold change (tipifarnib): 0.05 | log2 fold change (mubritinib): 0.005

MARCHF3 (UniProt Q86UD3)
log2 fold change [1]: 0.243 | log2 fold change [2]: 0.029 | log2 fold change (bafetinib): 0.109 | log2 fold change (nilotinib): 0.156 | log2 fold change [5]: 0.15 | log2 fold change [6]: 0.036 | log2 fold change (tipifarnib): 0.001

KMT5A (UniProt Q9NQR1)
UniProt Q9NQR1, sequence (Q9NQR1 whole entry, looked up): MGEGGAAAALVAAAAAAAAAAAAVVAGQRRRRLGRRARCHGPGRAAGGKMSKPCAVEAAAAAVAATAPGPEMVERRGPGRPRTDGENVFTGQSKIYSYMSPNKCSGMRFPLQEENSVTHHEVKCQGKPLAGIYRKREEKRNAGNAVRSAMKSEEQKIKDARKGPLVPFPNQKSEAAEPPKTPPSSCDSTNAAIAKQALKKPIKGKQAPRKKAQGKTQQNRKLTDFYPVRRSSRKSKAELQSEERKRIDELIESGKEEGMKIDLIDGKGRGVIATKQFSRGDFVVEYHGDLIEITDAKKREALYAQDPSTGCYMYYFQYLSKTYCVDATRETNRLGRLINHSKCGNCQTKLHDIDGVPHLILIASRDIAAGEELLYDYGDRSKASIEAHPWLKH
log2 fold change [1]: 0.018 | log2 fold change (gandotinib): 0.038 | log2 fold change [4]: -0.218

MFAP3 (UniProt P55082)
log2 fold change [1]: -0.012 | log2 fold change [2]: 0.045 | log2 fold change (duvelisib): 0.083 | log2 fold change (tozasertib): 0.009 | log2 fold change [9]: 0.003 | log2 fold change (bafetinib): -0.385 | log2 fold change (dasatinib): -0.083

MGRN1 isoform 2 (UniProt O60291)
UniProt O60291, sequence (O60291 whole entry, looked up): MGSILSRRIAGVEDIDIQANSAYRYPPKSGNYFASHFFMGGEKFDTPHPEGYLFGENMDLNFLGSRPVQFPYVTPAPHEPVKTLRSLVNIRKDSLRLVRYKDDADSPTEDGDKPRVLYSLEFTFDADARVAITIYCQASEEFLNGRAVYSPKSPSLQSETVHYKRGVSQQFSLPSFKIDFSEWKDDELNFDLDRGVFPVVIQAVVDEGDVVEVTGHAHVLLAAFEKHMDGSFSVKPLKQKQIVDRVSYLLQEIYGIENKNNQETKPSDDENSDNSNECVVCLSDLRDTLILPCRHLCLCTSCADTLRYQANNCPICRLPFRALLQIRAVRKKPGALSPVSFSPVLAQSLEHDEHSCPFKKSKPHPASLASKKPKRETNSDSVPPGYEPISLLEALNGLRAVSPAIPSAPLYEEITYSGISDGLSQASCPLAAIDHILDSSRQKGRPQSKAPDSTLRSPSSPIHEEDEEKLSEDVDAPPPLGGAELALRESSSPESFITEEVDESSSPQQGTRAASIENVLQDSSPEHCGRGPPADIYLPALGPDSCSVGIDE
log2 fold change (crizotinib): -0.015 | log2 fold change [3]: 0.225 | log2 fold change (gandotinib): 0.06 | log2 fold change (tozasertib): -0.136 | log2 fold change (doramapimod): 0.012 | log2 fold change (ispinesib): -0.225 | log2 fold change (bafetinib): -0.07 | log2 fold change [4]: -0.227 | log2 fold change [7]: -0.149 | log2 fold change [8]: 0.027 | log2 fold change (tipifarnib): 0.2

MFSD12 isoform 3 (UniProt Q6NUT3)
log2 fold change [1]: 0.17 | log2 fold change [3]: -0.213 | log2 fold change (duvelisib): 0.109 | log2 fold change (gandotinib): -0.122 | log2 fold change (tozasertib): 0.063 | log2 fold change [9]: 0.065 | log2 fold change [4]: 0.047 | log2 fold change (dasatinib): -0.093 | log2 fold change [7]: -0.124

IKZF1 (UniProt R9R4D9)
log2 fold change (crizotinib): 0.028 | log2 fold change [3]: -0.078 | log2 fold change (duvelisib): 0.042 | log2 fold change (gandotinib): 0.244 | log2 fold change (tozasertib): -0.066 | log2 fold change [9]: -0.12 | log2 fold change (doramapimod): 0.235 | log2 fold change [4]: -0.164 | log2 fold change (dasatinib): -0.17 | log2 fold change [7]: -0.044 | log2 fold change (tipifarnib): -0.119

KIF21A (UniProt H0YI78)
log2 fold change (ispinesib): -0.041 | log2 fold change [8]: 0.134

LIN52 (UniProt Q52LA3)
UniProt Q52LA3, sequence (Q52LA3 whole entry, looked up): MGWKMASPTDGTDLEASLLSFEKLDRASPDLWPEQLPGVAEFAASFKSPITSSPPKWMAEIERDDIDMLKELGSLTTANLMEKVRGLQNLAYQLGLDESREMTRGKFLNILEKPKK
log2 fold change (duvelisib): -0.087 | log2 fold change [9]: -0.059 | log2 fold change (dasatinib): -0.049 | log2 fold change (mubritinib): -0.117

MAPK11 (UniProt Q15759)
log2 fold change (crizotinib): -0.115 | log2 fold change (gandotinib): -0.083 | log2 fold change (tozasertib): 0.268 | log2 fold change (ispinesib): -0.334 | log2 fold change [4]: -0.116 | log2 fold change [8]: -0.024

MED29 (UniProt Q9NX70)
UniProt Q9NX70, sequence (Q9NX70 whole entry, looked up): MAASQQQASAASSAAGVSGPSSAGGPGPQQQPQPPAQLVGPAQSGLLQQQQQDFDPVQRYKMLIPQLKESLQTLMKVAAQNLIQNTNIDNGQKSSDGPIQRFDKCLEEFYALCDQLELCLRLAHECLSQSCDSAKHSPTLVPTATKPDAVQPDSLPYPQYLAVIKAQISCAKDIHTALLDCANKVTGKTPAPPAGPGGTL
log2 fold change (duvelisib): -0.025 | log2 fold change [9]: 0.171 | log2 fold change (nilotinib): 0.017 | log2 fold change [5]: 0.027 | log2 fold change (dasatinib): 0.226 | log2 fold change [6]: -0.14 | log2 fold change (tipifarnib): 0.169 | log2 fold change (mubritinib): -0.136

LDLRAP1 (UniProt Q5SW96)
UniProt Q5SW96, sequence (Q5SW96 whole entry, looked up): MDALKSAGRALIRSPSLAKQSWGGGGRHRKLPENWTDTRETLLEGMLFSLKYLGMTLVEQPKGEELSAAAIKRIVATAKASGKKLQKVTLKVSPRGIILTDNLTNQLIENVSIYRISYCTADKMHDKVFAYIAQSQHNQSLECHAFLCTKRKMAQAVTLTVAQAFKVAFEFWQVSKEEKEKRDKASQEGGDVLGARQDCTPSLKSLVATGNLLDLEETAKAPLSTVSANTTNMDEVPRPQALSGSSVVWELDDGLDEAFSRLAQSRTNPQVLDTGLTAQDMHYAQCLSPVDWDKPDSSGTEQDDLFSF
log2 fold change (crizotinib): 0.004 | log2 fold change (doramapimod): 0.18 | log2 fold change (ispinesib): -0.088 | log2 fold change (bafetinib): -0.011 | log2 fold change [8]: 0.14

MFSD8 (UniProt Q8NHS3)
UniProt Q8NHS3, sequence (Q8NHS3 whole entry, looked up): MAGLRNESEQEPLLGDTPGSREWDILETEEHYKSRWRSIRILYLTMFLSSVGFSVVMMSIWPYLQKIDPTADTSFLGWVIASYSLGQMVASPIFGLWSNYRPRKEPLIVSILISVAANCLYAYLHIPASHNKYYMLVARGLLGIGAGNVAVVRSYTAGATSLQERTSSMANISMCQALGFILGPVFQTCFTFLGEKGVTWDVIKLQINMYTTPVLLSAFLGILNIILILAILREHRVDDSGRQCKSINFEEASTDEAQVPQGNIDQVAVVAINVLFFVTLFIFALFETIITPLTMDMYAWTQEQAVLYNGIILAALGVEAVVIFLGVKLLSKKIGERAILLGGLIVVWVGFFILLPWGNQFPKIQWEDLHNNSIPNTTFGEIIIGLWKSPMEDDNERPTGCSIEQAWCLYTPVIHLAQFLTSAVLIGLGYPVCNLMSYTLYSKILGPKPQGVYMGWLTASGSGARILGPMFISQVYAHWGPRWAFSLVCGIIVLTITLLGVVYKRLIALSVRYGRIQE
log2 fold change (crizotinib): -0.013 | log2 fold change [2]: 0.04 | log2 fold change [3]: -0.023 | log2 fold change (duvelisib): -0.108 | log2 fold change (gandotinib): -0.018 | log2 fold change (tozasertib): 0.055 | log2 fold change [9]: -0.015 | log2 fold change (doramapimod): 0.131 | log2 fold change (ispinesib): -0.208 | log2 fold change (bafetinib): -0.006 | log2 fold change [4]: -0.12 | log2 fold change (dasatinib): 0.061 | log2 fold change [7]: -0.007 | log2 fold change [8]: 0.017 | log2 fold change (tipifarnib): -0.042 | log2 fold change (mubritinib): -0.002

LSR isoform 3 (UniProt Q86X29)
log2 fold change [1]: 0.052 | log2 fold change [3]: -0.138 | log2 fold change (duvelisib): 0.179 | log2 fold change (tozasertib): -0.324 | log2 fold change [9]: -0.118 | log2 fold change (dasatinib): -0.074 | log2 fold change [7]: 0.026 | log2 fold change (tipifarnib): 0.101 | log2 fold change (mubritinib): 0.435

KXD1 (UniProt Q9BQD3)
UniProt Q9BQD3, sequence (Q9BQD3 whole entry, looked up): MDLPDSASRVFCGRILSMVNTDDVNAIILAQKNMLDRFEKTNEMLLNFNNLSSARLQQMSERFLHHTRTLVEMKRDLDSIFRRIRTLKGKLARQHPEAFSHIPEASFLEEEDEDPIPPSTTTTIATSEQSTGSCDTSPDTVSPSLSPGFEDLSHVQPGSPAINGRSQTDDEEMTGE
log2 fold change [2]: 0.118 | log2 fold change [3]: -0.009 | log2 fold change (duvelisib): 0.067 | log2 fold change (gandotinib): -0.156 | log2 fold change (tozasertib): -0.046 | log2 fold change [9]: 0.012 | log2 fold change (ispinesib): -0.078 | log2 fold change (bafetinib): -0.131 | log2 fold change [4]: 0.045 | log2 fold change (dasatinib): -0.082 | log2 fold change [7]: 0.019 | log2 fold change [8]: 0.085 | log2 fold change (tipifarnib): 0.024 | log2 fold change (mubritinib): 0.052

MAP4K2 (UniProt Q12851)
UniProt Q12851, sequence (Q12851 whole entry, looked up): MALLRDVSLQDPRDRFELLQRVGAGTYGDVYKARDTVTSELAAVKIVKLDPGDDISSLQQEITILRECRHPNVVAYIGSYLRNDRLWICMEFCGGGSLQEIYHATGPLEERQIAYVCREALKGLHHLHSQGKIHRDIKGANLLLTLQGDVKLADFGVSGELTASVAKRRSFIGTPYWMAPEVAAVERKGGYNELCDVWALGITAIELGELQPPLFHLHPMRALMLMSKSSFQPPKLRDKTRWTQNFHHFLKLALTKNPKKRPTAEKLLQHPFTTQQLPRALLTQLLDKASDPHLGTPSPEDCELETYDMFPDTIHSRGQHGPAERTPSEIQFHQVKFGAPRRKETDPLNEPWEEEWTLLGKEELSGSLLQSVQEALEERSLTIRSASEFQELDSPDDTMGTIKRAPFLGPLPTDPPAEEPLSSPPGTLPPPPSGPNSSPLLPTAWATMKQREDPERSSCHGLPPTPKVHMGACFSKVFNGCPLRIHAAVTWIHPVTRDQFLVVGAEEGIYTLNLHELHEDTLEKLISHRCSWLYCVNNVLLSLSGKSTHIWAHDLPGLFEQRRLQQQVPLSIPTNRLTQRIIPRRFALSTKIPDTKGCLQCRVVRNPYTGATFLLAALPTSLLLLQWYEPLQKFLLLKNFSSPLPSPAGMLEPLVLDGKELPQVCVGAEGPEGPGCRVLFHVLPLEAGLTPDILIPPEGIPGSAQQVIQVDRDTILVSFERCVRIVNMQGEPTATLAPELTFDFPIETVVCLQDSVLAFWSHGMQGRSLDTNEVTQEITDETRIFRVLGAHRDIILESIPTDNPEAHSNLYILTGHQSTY
log2 fold change [1]: -0.032 | log2 fold change [3]: -0.129 | log2 fold change (tozasertib): 0.158 | log2 fold change (doramapimod): -0.091 | log2 fold change (bafetinib): -0.116 | log2 fold change (nilotinib): -0.187 | log2 fold change [5]: 0.024 | log2 fold change [6]: -0.13 | log2 fold change [7]: -0.135 | log2 fold change (tipifarnib): -0.048

LAMP2 isoform 2 (UniProt P13473)
UniProt P13473, sequence (P13473 whole entry, looked up): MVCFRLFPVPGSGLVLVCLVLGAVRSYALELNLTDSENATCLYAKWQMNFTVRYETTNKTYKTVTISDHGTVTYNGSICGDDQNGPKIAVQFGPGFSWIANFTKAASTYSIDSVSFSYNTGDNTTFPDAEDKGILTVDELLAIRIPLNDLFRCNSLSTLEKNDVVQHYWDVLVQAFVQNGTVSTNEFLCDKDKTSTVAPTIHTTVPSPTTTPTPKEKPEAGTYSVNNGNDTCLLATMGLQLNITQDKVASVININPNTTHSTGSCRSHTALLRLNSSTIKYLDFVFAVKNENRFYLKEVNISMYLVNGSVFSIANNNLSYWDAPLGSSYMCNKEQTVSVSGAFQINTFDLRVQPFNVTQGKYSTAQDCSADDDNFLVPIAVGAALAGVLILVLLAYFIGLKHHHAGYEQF
log2 fold change (crizotinib): -0.424 (active) | log2 fold change [2]: 0.119 | log2 fold change [3]: -0.051 | log2 fold change (duvelisib): 0.344 (active) | log2 fold change (gandotinib): 0.066 | log2 fold change (tozasertib): -0.071 | log2 fold change [9]: 0.011 | log2 fold change (doramapimod): 0.002 | log2 fold change (bafetinib): -0.014 | log2 fold change [4]: -0.014 | log2 fold change (nilotinib): 0.018 | log2 fold change [5]: -0.009 | log2 fold change (dasatinib): -0.047 | log2 fold change [6]: 0 | log2 fold change [7]: 0.005 | log2 fold change (tipifarnib): 0.126 | log2 fold change (mubritinib): 0.003

MAP4 isoform 5 (UniProt P27816)
UniProt P27816, sequence (P27816 whole entry, looked up): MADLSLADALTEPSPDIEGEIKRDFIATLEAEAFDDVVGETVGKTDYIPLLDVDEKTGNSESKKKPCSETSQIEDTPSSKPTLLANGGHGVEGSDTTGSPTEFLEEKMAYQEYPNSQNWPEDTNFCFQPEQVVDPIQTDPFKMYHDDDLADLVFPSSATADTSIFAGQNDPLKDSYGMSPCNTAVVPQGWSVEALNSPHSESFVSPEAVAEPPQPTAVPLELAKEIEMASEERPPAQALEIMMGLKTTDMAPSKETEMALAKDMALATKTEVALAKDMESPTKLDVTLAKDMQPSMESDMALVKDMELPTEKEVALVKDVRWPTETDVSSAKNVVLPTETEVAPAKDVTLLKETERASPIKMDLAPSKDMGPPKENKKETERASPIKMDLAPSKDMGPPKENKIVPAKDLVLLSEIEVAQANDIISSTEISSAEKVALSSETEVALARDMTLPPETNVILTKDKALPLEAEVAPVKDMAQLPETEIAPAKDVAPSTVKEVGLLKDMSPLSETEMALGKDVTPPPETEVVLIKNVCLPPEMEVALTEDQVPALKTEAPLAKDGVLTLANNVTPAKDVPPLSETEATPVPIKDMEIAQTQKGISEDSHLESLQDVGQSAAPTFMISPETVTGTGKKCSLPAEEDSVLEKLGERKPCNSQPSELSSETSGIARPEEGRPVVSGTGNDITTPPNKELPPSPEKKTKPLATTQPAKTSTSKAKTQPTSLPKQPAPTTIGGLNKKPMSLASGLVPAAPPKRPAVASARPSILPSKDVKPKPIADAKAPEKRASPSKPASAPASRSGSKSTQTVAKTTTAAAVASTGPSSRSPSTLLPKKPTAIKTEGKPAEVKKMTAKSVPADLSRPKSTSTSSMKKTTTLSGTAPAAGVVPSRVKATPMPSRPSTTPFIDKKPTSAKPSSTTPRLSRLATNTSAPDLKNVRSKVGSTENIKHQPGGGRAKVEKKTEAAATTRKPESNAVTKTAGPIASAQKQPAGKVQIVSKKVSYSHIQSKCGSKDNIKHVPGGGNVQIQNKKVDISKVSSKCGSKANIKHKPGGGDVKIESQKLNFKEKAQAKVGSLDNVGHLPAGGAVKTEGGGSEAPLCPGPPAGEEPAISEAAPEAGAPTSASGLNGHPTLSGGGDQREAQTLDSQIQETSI
log2 fold change [1]: 0.096 | log2 fold change [2]: -0.159 | log2 fold change (ispinesib): -0.042 | log2 fold change (bafetinib): -0.028 | log2 fold change (nilotinib): -0.181 | log2 fold change [5]: 0.028 | log2 fold change [6]: 0 | log2 fold change [8]: -0.037 | log2 fold change (tipifarnib): 0.066 | log2 fold change (mubritinib): 0.027
